In ChEMBL document CHEMBL5724796, “Tm Shift (DSF) assay results for EUbOPEN Chemogenomics Library” (2024):
“And” between values parts separate entries of the source, which are not always exact repeats. Equal entries are not always repeated.

What was measured:
Conditions in all cases: Compound concentration 20.0 uM
[1] = biological target: Tyrosine-protein kinase ABL1 (Homo sapiens) (UniProt P00519)
[2] = biological target: Bromodomain-containing protein 4 (Homo sapiens) (UniProt O60885)
[3] = biological target: Cyclin-dependent kinase 2 (Homo sapiens) (UniProt P24941)
[4] = biological target: Casein kinase I isoform delta (Homo sapiens) (UniProt P48730)
Sequence of Casein kinase I isoform delta (Homo sapiens) (P48730 whole entry, looked up, canonical isoform): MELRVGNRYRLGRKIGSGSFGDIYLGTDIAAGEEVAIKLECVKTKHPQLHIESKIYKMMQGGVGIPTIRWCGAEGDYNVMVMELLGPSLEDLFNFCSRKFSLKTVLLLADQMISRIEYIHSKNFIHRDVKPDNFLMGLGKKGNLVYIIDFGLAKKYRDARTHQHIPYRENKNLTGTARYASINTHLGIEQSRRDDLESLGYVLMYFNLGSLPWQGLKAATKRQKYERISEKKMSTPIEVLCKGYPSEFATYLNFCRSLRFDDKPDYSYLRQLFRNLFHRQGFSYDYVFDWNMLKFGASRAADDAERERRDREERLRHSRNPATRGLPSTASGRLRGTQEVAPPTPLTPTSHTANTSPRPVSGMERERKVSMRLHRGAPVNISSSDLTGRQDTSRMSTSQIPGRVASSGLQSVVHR

[5] = biological target: Glycogen synthase kinase-3 beta (Homo sapiens) (UniProt P49841)
Sequence of Glycogen synthase kinase-3 beta (Homo sapiens) (P49841 whole entry, looked up): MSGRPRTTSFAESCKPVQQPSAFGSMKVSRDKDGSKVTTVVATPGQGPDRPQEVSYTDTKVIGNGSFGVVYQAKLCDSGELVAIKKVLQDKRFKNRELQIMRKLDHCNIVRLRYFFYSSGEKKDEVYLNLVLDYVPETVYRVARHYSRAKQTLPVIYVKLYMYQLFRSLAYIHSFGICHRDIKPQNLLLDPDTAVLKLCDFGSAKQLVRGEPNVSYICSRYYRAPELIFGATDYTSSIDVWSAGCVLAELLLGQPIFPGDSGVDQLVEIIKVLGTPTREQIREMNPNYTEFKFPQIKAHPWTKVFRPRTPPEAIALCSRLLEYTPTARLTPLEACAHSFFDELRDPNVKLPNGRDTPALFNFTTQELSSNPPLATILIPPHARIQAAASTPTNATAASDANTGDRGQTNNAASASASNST

[6] = biological target: Mitogen-activated protein kinase 1 (Homo sapiens) (UniProt P28482)
Sequence of Mitogen-activated protein kinase 1 (Homo sapiens) (P28482 whole entry): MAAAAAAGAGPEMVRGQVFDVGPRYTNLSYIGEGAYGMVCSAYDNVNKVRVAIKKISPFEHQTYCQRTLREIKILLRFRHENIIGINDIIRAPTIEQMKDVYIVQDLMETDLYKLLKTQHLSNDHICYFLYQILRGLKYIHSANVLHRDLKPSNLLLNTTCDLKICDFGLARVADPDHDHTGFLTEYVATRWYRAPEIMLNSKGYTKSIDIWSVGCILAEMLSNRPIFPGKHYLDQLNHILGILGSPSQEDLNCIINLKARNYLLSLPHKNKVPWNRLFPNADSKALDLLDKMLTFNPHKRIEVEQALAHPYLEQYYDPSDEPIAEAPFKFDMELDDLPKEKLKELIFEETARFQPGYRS

[7] = biological target: T1, Aurora kinase A (Homo sapiens) (UniProt O14965)
T1 sequence (whole entry): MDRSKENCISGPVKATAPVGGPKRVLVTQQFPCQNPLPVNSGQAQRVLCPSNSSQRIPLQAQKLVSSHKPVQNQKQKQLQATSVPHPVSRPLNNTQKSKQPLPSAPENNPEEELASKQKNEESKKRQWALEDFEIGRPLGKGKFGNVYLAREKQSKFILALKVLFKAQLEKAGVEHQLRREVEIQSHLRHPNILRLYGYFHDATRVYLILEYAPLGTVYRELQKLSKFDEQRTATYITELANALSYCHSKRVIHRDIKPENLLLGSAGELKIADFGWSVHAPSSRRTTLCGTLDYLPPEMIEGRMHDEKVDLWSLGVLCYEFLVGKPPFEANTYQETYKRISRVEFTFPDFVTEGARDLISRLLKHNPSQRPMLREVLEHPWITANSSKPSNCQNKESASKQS

[8] = biological target: T2, Transcription intermediary factor 1-alpha (Homo sapiens) (UniProt O15164)
T2 sequence (whole entry): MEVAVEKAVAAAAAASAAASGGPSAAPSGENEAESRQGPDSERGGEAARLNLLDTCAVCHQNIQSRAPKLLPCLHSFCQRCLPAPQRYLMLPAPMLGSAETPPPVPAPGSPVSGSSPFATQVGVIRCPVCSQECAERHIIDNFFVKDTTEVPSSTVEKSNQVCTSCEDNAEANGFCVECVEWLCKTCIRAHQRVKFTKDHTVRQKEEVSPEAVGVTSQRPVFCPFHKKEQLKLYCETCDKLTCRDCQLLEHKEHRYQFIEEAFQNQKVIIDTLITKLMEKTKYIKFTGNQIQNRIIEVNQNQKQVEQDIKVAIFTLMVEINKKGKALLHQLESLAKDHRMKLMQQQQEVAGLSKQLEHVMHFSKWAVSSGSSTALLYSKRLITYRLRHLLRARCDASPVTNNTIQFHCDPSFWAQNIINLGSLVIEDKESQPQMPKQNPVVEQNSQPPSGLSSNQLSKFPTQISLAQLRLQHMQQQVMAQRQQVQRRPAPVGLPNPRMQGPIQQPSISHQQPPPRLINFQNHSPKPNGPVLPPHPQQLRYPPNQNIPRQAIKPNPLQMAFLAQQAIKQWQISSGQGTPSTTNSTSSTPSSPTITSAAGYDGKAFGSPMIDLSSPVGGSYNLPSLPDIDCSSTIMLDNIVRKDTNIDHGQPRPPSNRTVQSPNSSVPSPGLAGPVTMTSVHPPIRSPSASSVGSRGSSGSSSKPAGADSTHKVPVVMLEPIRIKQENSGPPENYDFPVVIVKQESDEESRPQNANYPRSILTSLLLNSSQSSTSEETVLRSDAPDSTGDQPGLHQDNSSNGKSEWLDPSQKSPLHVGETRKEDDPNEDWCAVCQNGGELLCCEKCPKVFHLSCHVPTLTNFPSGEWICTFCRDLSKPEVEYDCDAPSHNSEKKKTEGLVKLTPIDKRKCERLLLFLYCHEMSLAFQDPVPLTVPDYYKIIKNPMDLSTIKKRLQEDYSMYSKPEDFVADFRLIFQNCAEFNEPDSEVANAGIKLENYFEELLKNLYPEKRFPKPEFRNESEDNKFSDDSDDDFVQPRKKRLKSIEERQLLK

Sequence of Tyrosine-protein kinase ABL1 (Homo sapiens) (P00519 whole entry): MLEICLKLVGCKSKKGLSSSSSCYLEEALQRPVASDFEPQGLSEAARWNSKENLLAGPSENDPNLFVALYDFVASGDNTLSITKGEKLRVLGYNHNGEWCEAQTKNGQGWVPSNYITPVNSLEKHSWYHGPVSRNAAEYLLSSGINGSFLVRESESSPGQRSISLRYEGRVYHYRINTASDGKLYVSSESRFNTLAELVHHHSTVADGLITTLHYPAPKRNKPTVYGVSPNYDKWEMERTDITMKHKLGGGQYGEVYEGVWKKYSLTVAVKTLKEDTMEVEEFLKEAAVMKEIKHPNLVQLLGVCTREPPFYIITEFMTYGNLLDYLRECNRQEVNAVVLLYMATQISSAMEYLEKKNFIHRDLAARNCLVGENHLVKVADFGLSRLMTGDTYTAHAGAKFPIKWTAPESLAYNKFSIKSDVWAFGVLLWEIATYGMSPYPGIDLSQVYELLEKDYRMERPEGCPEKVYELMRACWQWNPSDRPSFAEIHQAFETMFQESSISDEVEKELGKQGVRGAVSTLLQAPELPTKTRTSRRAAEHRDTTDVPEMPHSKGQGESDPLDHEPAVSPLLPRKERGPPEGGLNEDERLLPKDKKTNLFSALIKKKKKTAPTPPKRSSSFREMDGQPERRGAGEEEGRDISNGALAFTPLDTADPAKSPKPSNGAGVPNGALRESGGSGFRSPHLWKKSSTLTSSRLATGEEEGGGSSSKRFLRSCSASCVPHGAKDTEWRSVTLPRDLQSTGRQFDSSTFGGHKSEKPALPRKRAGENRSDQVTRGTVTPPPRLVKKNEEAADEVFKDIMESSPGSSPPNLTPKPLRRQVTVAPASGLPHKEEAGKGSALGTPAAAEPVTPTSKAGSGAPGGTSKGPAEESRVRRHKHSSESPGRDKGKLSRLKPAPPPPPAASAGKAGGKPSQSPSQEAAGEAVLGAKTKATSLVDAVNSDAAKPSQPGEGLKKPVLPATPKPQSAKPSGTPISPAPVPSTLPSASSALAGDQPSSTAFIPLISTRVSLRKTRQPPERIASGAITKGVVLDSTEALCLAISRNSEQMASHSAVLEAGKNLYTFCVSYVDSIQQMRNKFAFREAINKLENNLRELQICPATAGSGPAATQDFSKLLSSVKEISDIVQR

O=C(CCCCCCNC(=O)c1cnc(N(c2ccccc2)c2ccccc2Cl)nc1)NO
ΔTm [1]: 0.43 °C
ΔTm [2]: -2.47 °C
ΔTm [3]: 0.09 °C
ΔTm [4]: 0.15 °C
ΔTm [5]: -0.06 °C
ΔTm [6]: -0.04 °C
ΔTm [7]: -0.63 °C
ΔTm [8]: -0.75 °C

Cc1cc(S(C)(=O)=O)c(S(C)(=O)=O)cc1C(=O)NC(=N)N
ΔTm [1]: 0.73 °C
ΔTm [2]: -0.31 °C
ΔTm [3]: 0.23 °C
ΔTm [4]: -0.54 °C
ΔTm [5]: 0.15 °C
ΔTm [6]: 0.12 °C
ΔTm [7]: -1.63 °C
ΔTm [8]: 0.34 °C

CN1CCN(c2ccc3nc(-c4c(N)c5c(F)cccc5[nH]c4=O)[nH]c3c2)CC1
ΔTm [2]: -0.49 °C
ΔTm [3]: 0.73 °C
ΔTm [4]: 2.74 °C
ΔTm [5]: 3.22 °C
ΔTm [6]: -0.2 °C
ΔTm [7]: 2.63 °C
ΔTm [8]: -0.57 °C

CC(C)Cc1nn(C)c(=O)c2c(SCCCO)n(Cc3cccc4ccccc34)cc12
ΔTm [1]: -3.82 °C and -3.97 °C
ΔTm [2]: -4.1 °C and -4.31 °C
ΔTm [3]: -0.96 °C and -1.96 °C
ΔTm [4]: -8.7 °C and -11.7 °C
ΔTm [5]: -0.77 °C and -4.36 °C
ΔTm [7]: -2.79 °C and -2.11 °C
ΔTm [8]: -0.87 °C and 0.82 °C

N#Cc1ccc(-c2c3n(c4cccnc24)CCN(C2CC2)C3=O)cc1F
ΔTm [1]: 0.62 °C
ΔTm [2]: -3.17 °C
ΔTm [3]: 0.14 °C
ΔTm [4]: -0.26 °C
ΔTm [5]: 1.8 °C
ΔTm [6]: 0.04 °C
ΔTm [7]: -2.3 °C
ΔTm [8]: 0.73 °C

CNc1ncc2cc(-c3cc(NC(=O)NCCC(C)(C)C)c(F)cc3C)c(C)nc2n1
ΔTm [2]: -2.79 °C
ΔTm [3]: 0.45 °C
ΔTm [4]: 0.25 °C
ΔTm [5]: 1.15 °C
ΔTm [6]: -2.34 °C
ΔTm [7]: -0.92 °C
ΔTm [8]: -0.11 °C

CN1Cc2c(Cl)cc(Cl)cc2[C@H](c2cccc(S(=O)(=O)NCCOCCOCCNC(=O)NCCCCNC(=O)NCCOCCOCCNS(=O)(=O)c3cccc([C@@H]4CN(C)Cc5c(Cl)cc(Cl)cc54)c3)c2)C1
ΔTm [1]: -0.4 °C
ΔTm [2]: -2.19 °C
ΔTm [3]: -0.62 °C
ΔTm [4]: -0.55 °C
ΔTm [5]: -1.54 °C
ΔTm [6]: 0 °C
ΔTm [7]: -2.14 °C
ΔTm [8]: -0.19 °C

O=C1COc2c(cccc2[C@@H](O)CNCCN(C(=O)CCNCCc2ccc(Cl)c(Cl)c2)C2CCCCC2)N1
ΔTm [1]: 0.38 °C
ΔTm [2]: -1.19 °C
ΔTm [3]: 0.73 °C
ΔTm [4]: 0.16 °C
ΔTm [5]: 0.42 °C
ΔTm [6]: 0.56 °C
ΔTm [7]: -1.62 °C
ΔTm [8]: 1.39 °C

Nc1nc(NC2CC2)cc(-c2cccc(Cl)c2Cl)n1
ΔTm [1]: 0.77 °C
ΔTm [2]: -2.44 °C
ΔTm [3]: 0.2 °C
ΔTm [4]: -0.46 °C
ΔTm [5]: 0.36 °C
ΔTm [6]: 0.25 °C
ΔTm [7]: -1.81 °C
ΔTm [8]: 0.87 °C

CN1CC[C@@H](Oc2ccc(F)c(-c3nc4c(o3)C(=O)c3ccccc3C4=O)c2Cl)C1
ΔTm [1]: 0.09 °C
ΔTm [2]: 0.99 °C
ΔTm [3]: 0.38 °C
ΔTm [4]: -0.29 °C
ΔTm [5]: -0.09 °C
ΔTm [6]: 0.24 °C
ΔTm [7]: -1.95 °C
ΔTm [8]: -0.66 °C

N=C(N)SCc1ccc(CN2C(=O)C(=O)c3cc(C(F)(F)F)ccc32)cc1
ΔTm [1]: -0.91 °C
ΔTm [2]: -2.92 °C
ΔTm [3]: 0.03 °C
ΔTm [4]: 0.19 °C
ΔTm [5]: -0.71 °C
ΔTm [6]: 0.42 °C
ΔTm [7]: -1.8 °C
ΔTm [8]: 0 °C

CCN(c1cc(C#CCN2CCOCC2)cc(C(=O)NCc2c(C)cc(C)[nH]c2=O)c1C)[C@H]1CC[C@H](N(C)CCOC)CC1
ΔTm [1]: 0.47 °C
ΔTm [2]: -1.47 °C
ΔTm [3]: 0.53 °C
ΔTm [4]: 0.46 °C
ΔTm [5]: -0.17 °C
ΔTm [6]: 0.04 °C
ΔTm [7]: -0.54 °C
ΔTm [8]: -0.98 °C

Cc1ncc(Cl)cc1NCc1ccc(C(=O)N[C@@H](CC2CCCC2)C(=O)NC2CC2)s1
ΔTm ([1]; Protein concentration 2.0 uM): 2 °C
ΔTm [2]: -3.44 °C
ΔTm [3]: -0.15 °C
ΔTm [4]: -0.05 °C
ΔTm [5]: 10.5 °C
ΔTm [6]: -3.12 °C
ΔTm [7]: 7.63 °C
ΔTm [8]: 2.21 °C

CS(=O)(=O)N1CCN(C(=O)c2cnc3ccc(Cl)cc3c2-c2ccc(C3(C#N)CC3)cc2)CC1
ΔTm [1]: 0.55 °C
ΔTm [2]: -2.94 °C
ΔTm [3]: 0.81 °C
ΔTm [4]: 0.96 °C
ΔTm [5]: 4.93 °C
ΔTm [6]: 0.97 °C
ΔTm [7]: -2.24 °C
ΔTm [8]: -1.2 °C

CC(C)[C@@H]1NC(=O)[C@H](Cc2ccc(O)cc2)NC(=O)[C@@H](CC(=O)O)NC(=O)S[C@@H](C(=O)O)NC(=O)[C@H]([C@H](C)O)NC(=O)[C@H](Cc2ccc(O)cc2)NC(=O)[C@H](Cc2c[nH]c3ccccc23)NC(=O)[C@H](CCCNC(=N)N)NC(=O)[C@H](Cc2c[nH]c3ccccc23)NC(=O)[C@H](C)NC(=O)[C@H](CO)NC(=O)[C@H](CCCNC(=N)N)NC(=O)[C@H]([C@H](C)O)NC(=O)[C@H](CC(N)=O)NC(=O)[C@H](Cc2ccc(O)cc2)NC1=O
ΔTm [1]: 0.39 °C
ΔTm [2]: -2.6 °C
ΔTm [3]: 0.11 °C
ΔTm [4]: -0.3 °C
ΔTm [5]: -0.36 °C
ΔTm [6]: 0.08 °C
ΔTm [7]: -2.45 °C
ΔTm [8]: -0.7 °C
